Experimental data as given in the supplement of paper PMC7411054.
Counter-ions that a name gives are not always drawn.

What was measured:
Conditions in all cases: treatment time: 24 h
A549-GM130-SQSTM1 [1] = test: lowest phenotypically active concentration; higher = less potent
Method in brief: (§1)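 Cells from fifteen gene-edited reporter lines (A549, HepG2 and WPMY1) were treated for 24 h at 0.3, 1, 3 or 9 µM and imaged live, four wells per condition. Features were normalised per well to solvent control wells. A condition deviated if ≥3 of 4 wells passed the 95th percentile of control Euclidean distances and was reproducible if its median replicate Pearson correlation beat the 95th percentile of non-replicates; phenotypic activity needed both.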

HepG2-GM130-SQSTM1 [2] = test: as above
Method in brief: as §1

WPMY1-GM130-SQSTM1 [3] = test: as above
Method in brief: as §1

WPMY1-TP53BP1-CLTA [4] = test: as above
Method in brief: as §1

A549-ACTB-RAB5A = test: phenotypically active (imaging signature differs from DMSO and reproducible) at any of 0.3-9 uM (binary (1 = active, 0 = inactive)); higher = active
Method in brief: as §1

A549-CANX-COX4 = test: as above
Method in brief: as §1

A549-GM130-SQSTM1 [5] = test: as above
Method in brief: as §1

A549-TP53BP1-CLTA = test: as above
Method in brief: as §1

A549-TUBA1B-RELA = test: as above
Method in brief: as §1

HepG2-ACTB-RAB5A = test: as above
Method in brief: as §1

HepG2-CANX-COX4 [6] = test: as above
Method in brief: as §1

HepG2-GM130-SQSTM1 [7] = test: as above
Method in brief: as §1

HepG2-TP53BP1-CLTA = test: as above
Method in brief: as §1

HepG2-TUBA1B-RELA = test: as above
Method in brief: as §1

WPMY1-ACTB-RAB5A = test: as above
Method in brief: as §1

WPMY1-CANX-COX4 = test: as above
Method in brief: as §1

WPMY1-GM130-SQSTM1 [8] = test: as above
Method in brief: as §1

WPMY1-TP53BP1-CLTA [9] = test: as above
Method in brief: as §1

WPMY1-TUBA1B-RELA = test: as above
Method in brief: as §1

HepG2-CANX-COX4 [10] = test: lowest phenotypically active concentration; higher = less potent
Method in brief: as §1

Row | Compound | lowest phenotypically active concentration (A549-GM130-SQSTM1 [1]) [µM] | lowest phenotypically active concentration (HepG2-GM130-SQSTM1 [2]) [µM] | lowest phenotypically active concentration (WPMY1-GM130-SQSTM1 [3]) [µM] | lowest phenotypically active concentration (WPMY1-TP53BP1-CLTA [4]) [µM] | phenotypically active (A549-ACTB-RAB5A) | phenotypically active (A549-CANX-COX4) | phenotypically active (A549-GM130-SQSTM1 [5]) | phenotypically active (A549-TP53BP1-CLTA) | phenotypically active (A549-TUBA1B-RELA) | phenotypically active (HepG2-ACTB-RAB5A) | phenotypically active (HepG2-CANX-COX4 [6]) | phenotypically active (HepG2-GM130-SQSTM1 [7]) | phenotypically active (HepG2-TP53BP1-CLTA) | phenotypically active (HepG2-TUBA1B-RELA) | phenotypically active (WPMY1-ACTB-RAB5A) | phenotypically active (WPMY1-CANX-COX4) | phenotypically active (WPMY1-GM130-SQSTM1 [8]) | phenotypically active (WPMY1-TP53BP1-CLTA [9]) | phenotypically active (WPMY1-TUBA1B-RELA) | lowest phenotypically active concentration (HepG2-CANX-COX4 [10]) [µM]
1 | C[C@@H]1CC[C@H]2[C@@H](C)C(=O)O[C@@H]3O[C@@]4(C)CC[C@@H]1[C@]32OO4 [Artemisinin] | 3 | 3 | ≤ 0.3 | 1 | 1 (active) | 0 (inactive) | 1 (active) | 1 (active) | 1 (active) | 1 (active) | 0 (inactive) | 1 (active) | 1 (active) | 1 (active) | 1 (active) | 1 (active) | 1 (active) | 1 (active) | 1 (active) | –
2 | CCn1cnc2c(Nc3cccc(Cl)c3)nc(N[C@H]3CCCC[C@H]3N)nc21 | 1 | 1 | 1 | 1 | 1 (active) | 1 (active) | 1 (active) | 1 (active) | 1 (active) | 1 (active) | 1 (active) | 1 (active) | 1 (active) | 1 (active) | 1 (active) | 1 (active) | 1 (active) | 1 (active) | 1 (active) | 1
3 | CN1CCC2=C[C@H](O)[C@H]3OC(=O)c4cc5c(cc4[C@H]3[C@@H]21)OCO5 [Hippeastrine hydrobromide] | – | – | – | – | 1 (active) | 0 (inactive) | 0 (inactive) | 0 (inactive) | 0 (inactive) | 0 (inactive) | 1 (active) | 0 (inactive) | 0 (inactive) | 0 (inactive) | 0 (inactive) | 0 (inactive) | 0 (inactive) | 0 (inactive) | 0 (inactive) | 9
4 | CC[C@@H](C)C(=O)O[C@H]1[C@H](O)[C@H]2[C@@H](CN3C[C@@H](C)CC[C@H]3[C@@]2(C)O)C2C[C@]34O[C@]5(O)[C@@H](OC(=O)[C@](C)(O)CC)CC[C@@]3(C)[C@@H]5[C@@H](OC(C)=O)[C@@H](OC(C)=O)[C@H]4[C@@]21O (stereo not given in full) [Protoveratrine A] | 3 | – | – | – | 0 (inactive) | 0 (inactive) | 1 (active) | 0 (inactive) | 0 (inactive) | 0 (inactive) | 0 (inactive) | 0 (inactive) | 0 (inactive) | 0 (inactive) | 0 (inactive) | 0 (inactive) | 0 (inactive) | 0 (inactive) | 0 (inactive) | –
5 | CC[C@H]1CN2CCc3cc(OC)c(OC)cc3[C@@H]2C[C@@H]1C[C@H]1NCCc2cc(OC)c(OC)cc21 [emetine] | ≤ 0.3 | ≤ 0.3 | ≤ 0.3 | ≤ 0.3 | 1 (active) | 1 (active) | 1 (active) | 1 (active) | 1 (active) | 1 (active) | 1 (active) | 1 (active) | 1 (active) | 1 (active) | 1 (active) | 1 (active) | 1 (active) | 1 (active) | 1 (active) | ≤ 0.3
6 | CC(C)C[C@H]1C(=O)N2CCC[C@H]2[C@]2(O)O[C@](NC(=O)[C@@H]3C=C4c5cccc6[nH]c(Br)c(c56)C[C@H]4N(C)C3)(C(C)C)C(=O)N12 [bromocriptine] | – | 9 | 9 | 9 | – | 0 (inactive) | – | 1 (active) | – | 1 (active) | 1 (active) | 1 (active) | 1 (active) | 1 (active) | 0 (inactive) | 0 (inactive) | 1 (active) | 1 (active) | 0 (inactive) | 9
7 | C[C@H]1CCCC=C[C@@H]2C[C@H](O)C[C@H]2[C@H](O)C=CC(=O)O1 [brefeldin-a] | – | ≤ 0.3 | ≤ 0.3 | ≤ 0.3 | – | 1 (active) | – | 1 (active) | – | 1 (active) | 1 (active) | 1 (active) | 1 (active) | 1 (active) | 1 (active) | 1 (active) | 1 (active) | 1 (active) | 1 (active) | ≤ 0.3
8 | COc1cc2c(cc1O)C[C@H]1c3c(cc(O)c(OC)c3-2)CCN1C [Boldine] | 9 | – | 1 | – | 0 (inactive) | 0 (inactive) | 1 (active) | 0 (inactive) | 1 (active) | 1 (active) | 0 (inactive) | 0 (inactive) | 0 (inactive) | 0 (inactive) | 0 (inactive) | 0 (inactive) | 1 (active) | 0 (inactive) | 0 (inactive) | –
9 | C[C@]1(C(=O)O)CCC[C@]2(C)c3cc(O)ccc3CC[C@@H]12 [Podocarpic acid] | – | – | – | – | – | 0 (inactive) | – | 0 (inactive) | – | 0 (inactive) | 0 (inactive) | 0 (inactive) | 0 (inactive) | 0 (inactive) | 0 (inactive) | 0 (inactive) | 0 (inactive) | 0 (inactive) | 0 (inactive) | –
10 | CCC(=O)C(CC(C)N(C)C)(c1ccccc1)c1ccccc1 (stereo not given) [methadone] | – | – | – | – | 0 (inactive) | 0 (inactive) | 0 (inactive) | – | 0 (inactive) | 0 (inactive) | 0 (inactive) | 0 (inactive) | – | 0 (inactive) | 0 (inactive) | 0 (inactive) | 0 (inactive) | – | 0 (inactive) | –
11 | C[C@@H](CO)NC(=O)[C@@H]1C=C2c3cccc4[nH]cc(c34)C[C@H]2N(C)C1 [Ergobasine] | 9 | 9 | 9 | 9 | 0 (inactive) | 0 (inactive) | 1 (active) | 1 (active) | 0 (inactive) | 0 (inactive) | 0 (inactive) | 1 (active) | 0 (inactive) | 0 (inactive) | 0 (inactive) | 1 (active) | 1 (active) | 1 (active) | 0 (inactive) | –
12 | CC(C)c1cccc(C(C)C)c1O [propofol] | – | – | 3 | – | 0 (inactive) | 0 (inactive) | 0 (inactive) | 0 (inactive) | 0 (inactive) | 0 (inactive) | 0 (inactive) | 0 (inactive) | 0 (inactive) | 0 (inactive) | 0 (inactive) | 0 (inactive) | 1 (active) | 0 (inactive) | 0 (inactive) | –
13 | C/C=C(/C)C(=O)O[C@H]1CC[C@@]2(C)[C@@H]3CC[C@H]4[C@]5(O)C[C@H](O)[C@@]6(O)[C@@H](CN7C[C@@H](C)CC[C@H]7[C@@]6(C)O)[C@]5(O)C[C@@]42O[C@]13O [Veratrine] | – | – | – | – | 0 (inactive) | 0 (inactive) | 0 (inactive) | 0 (inactive) | 0 (inactive) | 0 (inactive) | 0 (inactive) | 0 (inactive) | 0 (inactive) | 1 (active) | 0 (inactive) | 0 (inactive) | 0 (inactive) | 0 (inactive) | 0 (inactive) | –
14 | BrC1C(Br)C(Br)C(Br)C(Br)C1Br (stereo not given) [1,2,3,4,5,6-Hexabromocyclohexane] | – | 9 | – | – | 0 (inactive) | 0 (inactive) | 0 (inactive) | 0 (inactive) | 0 (inactive) | 0 (inactive) | 0 (inactive) | 1 (active) | 0 (inactive) | 0 (inactive) | 0 (inactive) | 0 (inactive) | 0 (inactive) | 0 (inactive) | 0 (inactive) | –
15 | C[C@H](N)Cc1ccccc1 [dextroamphetamine] | 3 | – | – | – | 1 (active) | 0 (inactive) | 1 (active) | – | 1 (active) | 0 (inactive) | 0 (inactive) | 0 (inactive) | – | 0 (inactive) | 0 (inactive) | 0 (inactive) | 0 (inactive) | – | 0 (inactive) | –
16 | O=C1NC(=S)N(c2cccc(Br)c2)C(=O)/C1=C/c1ccco1 | – | 9 | 3 | 9 | 0 (inactive) | 0 (inactive) | 0 (inactive) | 0 (inactive) | 1 (active) | 0 (inactive) | 1 (active) | 1 (active) | 0 (inactive) | 1 (active) | 1 (active) | 1 (active) | 1 (active) | 1 (active) | 1 (active) | 9
17 | CCN(CC)CCN1C(=O)CN=C(c2ccccc2F)c2cc(Cl)ccc21 [flurazepam] | – | – | – | – | 0 (inactive) | 0 (inactive) | 0 (inactive) | 0 (inactive) | 0 (inactive) | 0 (inactive) | 1 (active) | 0 (inactive) | 0 (inactive) | 0 (inactive) | 0 (inactive) | 0 (inactive) | 0 (inactive) | 0 (inactive) | 0 (inactive) | 1
18 | CN1C[C@H](CO)C=C2c3cccc4[nH]cc(c34)C[C@H]21 [Lysergol] | – | – | 9 | – | 0 (inactive) | 0 (inactive) | 0 (inactive) | 0 (inactive) | 0 (inactive) | 0 (inactive) | 0 (inactive) | 0 (inactive) | 0 (inactive) | 0 (inactive) | 0 (inactive) | 0 (inactive) | 1 (active) | 0 (inactive) | 0 (inactive) | –
19 | C=C1C/C(=C\C)C(=O)O[C@@H]2CCN3CC=C(COC(=O)[C@]1(C)O)[C@H]23 [Seneciphylline] | – | – | – | – | 0 (inactive) | 0 (inactive) | 0 (inactive) | 0 (inactive) | 0 (inactive) | 0 (inactive) | 0 (inactive) | 0 (inactive) | 1 (active) | 0 (inactive) | 0 (inactive) | 0 (inactive) | 0 (inactive) | 0 (inactive) | 0 (inactive) | –
20 | C[C@@H]1C[C@@H]([C@H](O)CC2CC(=O)NC(=O)C2)C(=O)[C@@H](C)C1 [Cycloheximide] | – | ≤ 0.3 | ≤ 0.3 | ≤ 0.3 | – | 1 (active) | – | 1 (active) | – | 1 (active) | 1 (active) | 1 (active) | 1 (active) | 1 (active) | 1 (active) | 1 (active) | 1 (active) | 1 (active) | 1 (active) | ≤ 0.3
21 | N#Cc1c(Oc2cccc(OS(=O)(=O)CCCC(F)(F)F)c2)cccc1C(F)(F)F | – | 9 | – | – | 0 (inactive) | 0 (inactive) | 0 (inactive) | 0 (inactive) | 0 (inactive) | 0 (inactive) | 0 (inactive) | 1 (active) | 0 (inactive) | 0 (inactive) | 0 (inactive) | 0 (inactive) | 0 (inactive) | 0 (inactive) | 0 (inactive) | –
22 | CN1[C@@H]2CC[C@H]1C[C@@H](OC(=O)C(CO)c1ccccc1)C2 (stereo not given in full) [Atropine sulfate monohydrate] | – | – | – | – | 0 (inactive) | 0 (inactive) | 0 (inactive) | – | 0 (inactive) | 0 (inactive) | 0 (inactive) | 0 (inactive) | – | 0 (inactive) | 0 (inactive) | 0 (inactive) | 0 (inactive) | – | 0 (inactive) | –
23 | O=P1(N(CCCl)CCCl)NCCCO1 (stereo not given) [cyclophosphamide] | – | – | – | – | – | 0 (inactive) | – | 0 (inactive) | – | 0 (inactive) | 0 (inactive) | 0 (inactive) | 0 (inactive) | 0 (inactive) | 0 (inactive) | 0 (inactive) | 0 (inactive) | 0 (inactive) | 0 (inactive) | –
